Assay results as given in publication PMC7862700, “An all-to-all approach to the identification of sequence-specific readers for epigenetic DNA modifications on cytosine”.

Legend:
Assay in all cases: DAPPL (digital affinity profiling via proximity ligation, sequencing); 10 mM Tris-HCl pH 7.5, 50 mM NaCl, 1 mM DTT, 4% glycerol, room temperature, 30 min; GST-TFs on glutathione beads, 16-mer random dsDNA library, 0.1% formaldehyde crosslink after washing; high values mean tight binding
Conditions in all cases: protein: recombinant; tags: N-terminal GST; dsDNA, one strand shown
ERF = target: T1, ERF (Homo sapiens, UniProt P50548 1-548)
T1 sequence: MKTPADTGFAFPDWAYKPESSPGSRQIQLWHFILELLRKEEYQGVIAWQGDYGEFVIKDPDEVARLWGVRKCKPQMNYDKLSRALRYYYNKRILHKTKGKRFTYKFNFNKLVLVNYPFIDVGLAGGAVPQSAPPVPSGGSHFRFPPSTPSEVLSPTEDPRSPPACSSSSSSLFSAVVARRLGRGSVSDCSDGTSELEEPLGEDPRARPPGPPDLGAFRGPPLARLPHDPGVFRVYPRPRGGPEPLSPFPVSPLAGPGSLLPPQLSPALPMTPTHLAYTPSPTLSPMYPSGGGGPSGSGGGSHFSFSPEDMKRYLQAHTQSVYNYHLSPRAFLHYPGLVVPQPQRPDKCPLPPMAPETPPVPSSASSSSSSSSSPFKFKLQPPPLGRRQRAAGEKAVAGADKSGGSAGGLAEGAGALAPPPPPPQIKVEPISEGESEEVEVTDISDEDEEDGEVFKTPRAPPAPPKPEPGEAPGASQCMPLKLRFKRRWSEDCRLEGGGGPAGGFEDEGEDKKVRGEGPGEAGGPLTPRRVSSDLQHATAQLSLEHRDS
Procedure, shortened: (§1)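 GST fusions of human transcription factors were expressed in yeast and captured with glutathione beads. Once given DNA barcodes and pooled alongside a tag-only sample, they were incubated for 30 min at room temperature with 200 nmole of a random double-stranded 16-mer DNA library in Tris/NaCl/DTT/glycerol buffer, then washed, crosslinked (0.1% formaldehyde), proximity-ligated, PCR-amplified and sequenced on an Illumina NextSeq500. The binding signal of each hexamer is its read frequency for a factor divided by its frequency for the tag-only sample.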

ETV3L = target: T2, ETV3L (Homo sapiens, UniProt Q6ZN32 1-361)
T2 sequence: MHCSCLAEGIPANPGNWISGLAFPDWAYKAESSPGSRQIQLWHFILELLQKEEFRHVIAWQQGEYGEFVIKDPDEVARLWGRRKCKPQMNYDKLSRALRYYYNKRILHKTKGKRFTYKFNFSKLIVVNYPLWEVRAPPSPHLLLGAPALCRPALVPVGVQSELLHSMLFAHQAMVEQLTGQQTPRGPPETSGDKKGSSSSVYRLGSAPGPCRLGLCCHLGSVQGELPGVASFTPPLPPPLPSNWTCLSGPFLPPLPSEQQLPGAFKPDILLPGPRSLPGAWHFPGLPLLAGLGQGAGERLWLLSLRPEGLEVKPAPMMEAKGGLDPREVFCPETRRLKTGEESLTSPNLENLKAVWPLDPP
Procedure, shortened: as §1

ETS2 = target: T3, ETS2 (Homo sapiens, UniProt P15036 1-469)
T3 sequence: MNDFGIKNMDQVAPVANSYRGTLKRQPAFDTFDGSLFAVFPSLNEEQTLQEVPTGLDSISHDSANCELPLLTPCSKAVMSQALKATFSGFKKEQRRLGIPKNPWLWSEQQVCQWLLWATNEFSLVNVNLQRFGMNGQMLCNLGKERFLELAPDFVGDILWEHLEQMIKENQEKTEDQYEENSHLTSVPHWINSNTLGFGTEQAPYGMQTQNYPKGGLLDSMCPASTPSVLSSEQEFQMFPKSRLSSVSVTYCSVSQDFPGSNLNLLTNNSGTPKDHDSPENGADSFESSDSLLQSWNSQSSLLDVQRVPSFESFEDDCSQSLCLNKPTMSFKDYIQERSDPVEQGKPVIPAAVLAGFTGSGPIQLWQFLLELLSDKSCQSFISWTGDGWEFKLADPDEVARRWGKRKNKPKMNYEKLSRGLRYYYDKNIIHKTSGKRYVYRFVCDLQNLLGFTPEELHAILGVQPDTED
Procedure, shortened: as §1

SPDEF = target: T4, SPDEF (Homo sapiens, UniProt O95238 1-335)
T4 sequence: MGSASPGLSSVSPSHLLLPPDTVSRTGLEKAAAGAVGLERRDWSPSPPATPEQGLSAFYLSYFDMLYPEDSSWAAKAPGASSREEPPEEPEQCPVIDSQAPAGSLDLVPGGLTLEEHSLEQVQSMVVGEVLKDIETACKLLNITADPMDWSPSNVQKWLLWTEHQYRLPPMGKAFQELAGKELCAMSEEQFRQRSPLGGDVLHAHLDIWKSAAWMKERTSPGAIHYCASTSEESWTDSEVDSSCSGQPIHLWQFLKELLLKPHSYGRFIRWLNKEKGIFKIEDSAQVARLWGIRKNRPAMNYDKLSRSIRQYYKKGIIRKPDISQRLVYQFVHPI
Procedure, shortened: as §1

ETV7 = target: T5, ETV7 (Homo sapiens, UniProt Q9Y603 1-341)
T5 sequence: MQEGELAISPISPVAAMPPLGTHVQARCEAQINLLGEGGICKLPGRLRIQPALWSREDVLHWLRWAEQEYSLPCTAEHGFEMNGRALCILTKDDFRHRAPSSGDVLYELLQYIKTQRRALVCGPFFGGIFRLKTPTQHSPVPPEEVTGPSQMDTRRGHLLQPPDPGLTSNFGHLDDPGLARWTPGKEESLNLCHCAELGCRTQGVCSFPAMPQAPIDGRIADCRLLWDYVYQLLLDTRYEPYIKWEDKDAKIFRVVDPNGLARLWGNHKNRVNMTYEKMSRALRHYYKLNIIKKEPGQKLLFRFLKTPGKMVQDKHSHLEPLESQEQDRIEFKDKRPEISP
Procedure, shortened: as §1

ELF5 = target: T6, ELF5 (Homo sapiens, UniProt Q9UKW6-2 1-255)
T6 sequence: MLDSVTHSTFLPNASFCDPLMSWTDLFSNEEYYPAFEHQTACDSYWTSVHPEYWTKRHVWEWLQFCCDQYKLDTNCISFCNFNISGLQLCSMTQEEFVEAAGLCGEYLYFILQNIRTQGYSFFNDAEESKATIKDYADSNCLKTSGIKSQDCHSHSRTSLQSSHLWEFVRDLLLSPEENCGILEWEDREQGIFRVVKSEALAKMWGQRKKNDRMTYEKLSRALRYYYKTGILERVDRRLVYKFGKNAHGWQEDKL
Procedure, shortened: as §1

ETV3 = target: T7, ETV3 (Homo sapiens, UniProt P41162-2 1-143)
T7 sequence: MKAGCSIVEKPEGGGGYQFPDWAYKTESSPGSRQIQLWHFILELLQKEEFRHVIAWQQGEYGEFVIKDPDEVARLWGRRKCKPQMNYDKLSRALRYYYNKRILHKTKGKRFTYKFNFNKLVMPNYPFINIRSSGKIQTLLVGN
Procedure, shortened: as §1

ETV6 = ETV6 (Homo sapiens, UniProt P41212 1-452)
ETV6, sequence (P41212 whole entry): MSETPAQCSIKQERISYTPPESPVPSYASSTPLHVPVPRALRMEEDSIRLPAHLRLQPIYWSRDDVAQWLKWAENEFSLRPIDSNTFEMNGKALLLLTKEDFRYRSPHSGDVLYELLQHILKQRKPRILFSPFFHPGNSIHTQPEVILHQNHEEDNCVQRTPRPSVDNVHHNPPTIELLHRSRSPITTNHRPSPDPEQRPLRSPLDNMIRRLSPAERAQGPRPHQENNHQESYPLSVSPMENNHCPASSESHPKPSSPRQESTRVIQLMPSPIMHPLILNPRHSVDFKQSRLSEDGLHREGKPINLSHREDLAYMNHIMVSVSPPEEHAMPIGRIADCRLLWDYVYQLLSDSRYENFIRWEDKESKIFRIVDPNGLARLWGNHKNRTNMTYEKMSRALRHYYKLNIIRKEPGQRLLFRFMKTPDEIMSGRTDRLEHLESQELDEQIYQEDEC
Procedure, shortened: as §1

Sequence | binding signal (ERF) | binding signal (ETV3L) | binding signal (ETS2) | binding signal (SPDEF) | binding signal (ETV7) | binding signal (ELF5) | binding signal (ETV3) | binding signal (ETV6)
TACGAC | 1.18 fold enrichment (6-mer frequency, TF over GST control) | 1.22 fold enrichment (6-mer frequency, TF over GST control) | 1.27 fold enrichment (6-mer frequency, TF over GST control) | 1.48 fold enrichment (6-mer frequency, TF over GST control) | 1.18 fold enrichment (6-mer frequency, TF over GST control) | 1.29 fold enrichment (6-mer frequency, TF over GST control) | 1.33 fold enrichment (6-mer frequency, TF over GST control) | 1.29 fold enrichment (6-mer frequency, TF over GST control)
ATTTTG | 1.24 fold enrichment (6-mer frequency, TF over GST control) | 1.29 fold enrichment (6-mer frequency, TF over GST control) | 1.2 fold enrichment (6-mer frequency, TF over GST control) | 1.09 fold enrichment (6-mer frequency, TF over GST control) | 1.14 fold enrichment (6-mer frequency, TF over GST control) | 1.2 fold enrichment (6-mer frequency, TF over GST control) | 1.1 fold enrichment (6-mer frequency, TF over GST control) | 1.24 fold enrichment (6-mer frequency, TF over GST control)
ACTACG | 1.34 fold enrichment (6-mer frequency, TF over GST control) | 1.31 fold enrichment (6-mer frequency, TF over GST control) | 1.26 fold enrichment (6-mer frequency, TF over GST control) | 1.27 fold enrichment (6-mer frequency, TF over GST control) | 1.4 fold enrichment (6-mer frequency, TF over GST control) | 1.33 fold enrichment (6-mer frequency, TF over GST control) | 1.35 fold enrichment (6-mer frequency, TF over GST control) | 1.32 fold enrichment (6-mer frequency, TF over GST control)
AAATTG | 1.3 fold enrichment (6-mer frequency, TF over GST control) | 1.29 fold enrichment (6-mer frequency, TF over GST control) | 1.22 fold enrichment (6-mer frequency, TF over GST control) | 1.19 fold enrichment (6-mer frequency, TF over GST control) | 1.25 fold enrichment (6-mer frequency, TF over GST control) | 1.22 fold enrichment (6-mer frequency, TF over GST control) | 1.28 fold enrichment (6-mer frequency, TF over GST control) | 1.34 fold enrichment (6-mer frequency, TF over GST control)
TCTTAC | 1.29 fold enrichment (6-mer frequency, TF over GST control) | 1.3 fold enrichment (6-mer frequency, TF over GST control) | 1.21 fold enrichment (6-mer frequency, TF over GST control) | 1.36 fold enrichment (6-mer frequency, TF over GST control) | 1.31 fold enrichment (6-mer frequency, TF over GST control) | 1.24 fold enrichment (6-mer frequency, TF over GST control) | 1.27 fold enrichment (6-mer frequency, TF over GST control) | 1.33 fold enrichment (6-mer frequency, TF over GST control)
CTCAAC | 1.15 fold enrichment (6-mer frequency, TF over GST control) | 1.41 fold enrichment (6-mer frequency, TF over GST control) | 1.27 fold enrichment (6-mer frequency, TF over GST control) | 1.24 fold enrichment (6-mer frequency, TF over GST control) | 1.11 fold enrichment (6-mer frequency, TF over GST control) | 1.16 fold enrichment (6-mer frequency, TF over GST control) | 1.28 fold enrichment (6-mer frequency, TF over GST control) | 1.24 fold enrichment (6-mer frequency, TF over GST control)
AACTTA | 1.29 fold enrichment (6-mer frequency, TF over GST control) | 1.14 fold enrichment (6-mer frequency, TF over GST control) | 1.22 fold enrichment (6-mer frequency, TF over GST control) | 1.16 fold enrichment (6-mer frequency, TF over GST control) | 1.14 fold enrichment (6-mer frequency, TF over GST control) | 1.25 fold enrichment (6-mer frequency, TF over GST control) | 1.14 fold enrichment (6-mer frequency, TF over GST control) | 1.32 fold enrichment (6-mer frequency, TF over GST control)
GCTATA | 1.16 fold enrichment (6-mer frequency, TF over GST control) | 1.08 fold enrichment (6-mer frequency, TF over GST control) | 1.14 fold enrichment (6-mer frequency, TF over GST control) | 1.21 fold enrichment (6-mer frequency, TF over GST control) | 1.18 fold enrichment (6-mer frequency, TF over GST control) | 1.15 fold enrichment (6-mer frequency, TF over GST control) | 1.18 fold enrichment (6-mer frequency, TF over GST control) | 1.14 fold enrichment (6-mer frequency, TF over GST control)
TATTTA | 1.65 fold enrichment (6-mer frequency, TF over GST control) | 1.44 fold enrichment (6-mer frequency, TF over GST control) | 1.55 fold enrichment (6-mer frequency, TF over GST control) | 1.47 fold enrichment (6-mer frequency, TF over GST control) | 1.45 fold enrichment (6-mer frequency, TF over GST control) | 1.37 fold enrichment (6-mer frequency, TF over GST control) | 1.41 fold enrichment (6-mer frequency, TF over GST control) | 1.43 fold enrichment (6-mer frequency, TF over GST control)
CTCGAG | 1.29 fold enrichment (6-mer frequency, TF over GST control) | 1.25 fold enrichment (6-mer frequency, TF over GST control) | 1.17 fold enrichment (6-mer frequency, TF over GST control) | 1.16 fold enrichment (6-mer frequency, TF over GST control) | 1.36 fold enrichment (6-mer frequency, TF over GST control) | 1.16 fold enrichment (6-mer frequency, TF over GST control) | 1.16 fold enrichment (6-mer frequency, TF over GST control) | 1.32 fold enrichment (6-mer frequency, TF over GST control)
CTTGCG | 1.41 fold enrichment (6-mer frequency, TF over GST control) | 1.39 fold enrichment (6-mer frequency, TF over GST control) | 1.28 fold enrichment (6-mer frequency, TF over GST control) | 1.25 fold enrichment (6-mer frequency, TF over GST control) | 1.3 fold enrichment (6-mer frequency, TF over GST control) | 1.28 fold enrichment (6-mer frequency, TF over GST control) | 1.42 fold enrichment (6-mer frequency, TF over GST control) | 1.37 fold enrichment (6-mer frequency, TF over GST control)
ATTCTG | 1.38 fold enrichment (6-mer frequency, TF over GST control) | 1.28 fold enrichment (6-mer frequency, TF over GST control) | 1.31 fold enrichment (6-mer frequency, TF over GST control) | 1.27 fold enrichment (6-mer frequency, TF over GST control) | 1.23 fold enrichment (6-mer frequency, TF over GST control) | 1.21 fold enrichment (6-mer frequency, TF over GST control) | 1.26 fold enrichment (6-mer frequency, TF over GST control) | 1.43 fold enrichment (6-mer frequency, TF over GST control)
AATTCG | 1.38 fold enrichment (6-mer frequency, TF over GST control) | 1.38 fold enrichment (6-mer frequency, TF over GST control) | 1.23 fold enrichment (6-mer frequency, TF over GST control) | 1.25 fold enrichment (6-mer frequency, TF over GST control) | 1.32 fold enrichment (6-mer frequency, TF over GST control) | 1.2 fold enrichment (6-mer frequency, TF over GST control) | 1.29 fold enrichment (6-mer frequency, TF over GST control) | 1.24 fold enrichment (6-mer frequency, TF over GST control)
CCTACG | 1.37 fold enrichment (6-mer frequency, TF over GST control) | 1.59 fold enrichment (6-mer frequency, TF over GST control) | 1.35 fold enrichment (6-mer frequency, TF over GST control) | 1.41 fold enrichment (6-mer frequency, TF over GST control) | 1.49 fold enrichment (6-mer frequency, TF over GST control) | 1.43 fold enrichment (6-mer frequency, TF over GST control) | 1.38 fold enrichment (6-mer frequency, TF over GST control) | 1.61 fold enrichment (6-mer frequency, TF over GST control)
CTTGGT | 1.34 fold enrichment (6-mer frequency, TF over GST control) | 1.47 fold enrichment (6-mer frequency, TF over GST control) | 1.45 fold enrichment (6-mer frequency, TF over GST control) | 1.51 fold enrichment (6-mer frequency, TF over GST control) | 1.49 fold enrichment (6-mer frequency, TF over GST control) | 1.37 fold enrichment (6-mer frequency, TF over GST control) | 1.34 fold enrichment (6-mer frequency, TF over GST control) | 1.44 fold enrichment (6-mer frequency, TF over GST control)
